In experiment [1] the target is CDK3/Cyclin E (Homo sapiens) (UniProt P24864+Q00526). The following applies: at 1 µM.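 Further: each figure is a mean percent inhibition of the CDK3/cyclin E complex.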
The target in experiment [2] is Cyclin-dependent kinase 4 (Homo sapiens) (UniProt P11802). The settings on record: at 0.1 µM.
For experiment [3] the target is unchanged. The following applies: at 1 µM.
Experiment [4] has as its target Cyclin-dependent kinase 5 (Homo sapiens) (UniProt Q00535). The settings on record: at 0.1 µM.
The target is the same in experiment [5]. The following applies: at 1 µM.
Experiment [6] concerns the target Cyclin-dependent kinase 6 (Homo sapiens) (UniProt Q00534). The settings on record: at 0.1 µM.
Experiment [7] has the same target. The settings on record: at 1 µM.
Experiment [8] concerns the target Dual specificity protein kinase CLK2 (Homo sapiens) (UniProt P49760). The following applies: at 0.1 µM.
The target is the same in experiment [9]. The settings on record: at 1 µM.
The target in experiment [10] is Dual specificity protein kinase CLK3 (Homo sapiens) (UniProt P49761). The settings on record: at 0.1 µM.

Each structure is given as a SMILES string.

Chain of Dual specificity protein kinase CLK3 (Homo sapiens) (P49761 whole entry, looked up): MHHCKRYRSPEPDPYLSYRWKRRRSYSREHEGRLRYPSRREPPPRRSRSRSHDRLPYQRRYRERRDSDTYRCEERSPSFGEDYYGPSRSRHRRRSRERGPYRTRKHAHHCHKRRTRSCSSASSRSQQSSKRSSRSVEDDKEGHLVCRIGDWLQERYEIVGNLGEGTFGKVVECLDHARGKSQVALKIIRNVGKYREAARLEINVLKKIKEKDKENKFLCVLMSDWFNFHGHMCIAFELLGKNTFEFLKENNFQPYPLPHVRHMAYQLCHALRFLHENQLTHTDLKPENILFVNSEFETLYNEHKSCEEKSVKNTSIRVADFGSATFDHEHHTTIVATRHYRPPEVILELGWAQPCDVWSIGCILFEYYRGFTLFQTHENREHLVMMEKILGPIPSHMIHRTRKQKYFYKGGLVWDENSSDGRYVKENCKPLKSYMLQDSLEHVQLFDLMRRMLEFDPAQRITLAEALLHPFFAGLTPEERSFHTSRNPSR
Chain of Cyclin-dependent kinase 6 (Homo sapiens) (Q00534 whole entry): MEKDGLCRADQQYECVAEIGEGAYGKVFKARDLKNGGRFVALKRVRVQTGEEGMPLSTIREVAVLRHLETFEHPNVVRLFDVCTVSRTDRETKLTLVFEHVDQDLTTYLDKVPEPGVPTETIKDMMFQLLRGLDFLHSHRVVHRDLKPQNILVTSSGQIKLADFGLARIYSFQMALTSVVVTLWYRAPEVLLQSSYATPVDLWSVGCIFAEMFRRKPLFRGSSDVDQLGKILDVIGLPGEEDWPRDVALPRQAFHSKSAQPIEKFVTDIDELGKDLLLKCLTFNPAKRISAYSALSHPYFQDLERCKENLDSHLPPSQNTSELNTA
Chain of Dual specificity protein kinase CLK2 (Homo sapiens) (P49760 whole entry, looked up): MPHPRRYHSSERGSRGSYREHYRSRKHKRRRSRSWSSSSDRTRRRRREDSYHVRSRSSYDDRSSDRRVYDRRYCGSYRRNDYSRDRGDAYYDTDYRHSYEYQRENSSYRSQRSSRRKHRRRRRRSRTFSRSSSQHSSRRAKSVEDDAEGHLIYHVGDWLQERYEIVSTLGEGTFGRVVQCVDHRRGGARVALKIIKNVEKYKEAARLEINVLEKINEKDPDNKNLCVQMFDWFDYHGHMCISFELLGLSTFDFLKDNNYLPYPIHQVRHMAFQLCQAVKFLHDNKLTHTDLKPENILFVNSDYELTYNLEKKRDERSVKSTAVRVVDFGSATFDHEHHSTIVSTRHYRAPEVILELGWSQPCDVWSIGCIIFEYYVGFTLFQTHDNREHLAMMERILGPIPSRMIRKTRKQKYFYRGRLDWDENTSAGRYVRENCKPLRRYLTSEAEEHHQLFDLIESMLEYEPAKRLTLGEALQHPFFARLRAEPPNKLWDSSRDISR
Chain of CDK3/Cyclin E (Homo sapiens) (P24864 whole entry, looked up): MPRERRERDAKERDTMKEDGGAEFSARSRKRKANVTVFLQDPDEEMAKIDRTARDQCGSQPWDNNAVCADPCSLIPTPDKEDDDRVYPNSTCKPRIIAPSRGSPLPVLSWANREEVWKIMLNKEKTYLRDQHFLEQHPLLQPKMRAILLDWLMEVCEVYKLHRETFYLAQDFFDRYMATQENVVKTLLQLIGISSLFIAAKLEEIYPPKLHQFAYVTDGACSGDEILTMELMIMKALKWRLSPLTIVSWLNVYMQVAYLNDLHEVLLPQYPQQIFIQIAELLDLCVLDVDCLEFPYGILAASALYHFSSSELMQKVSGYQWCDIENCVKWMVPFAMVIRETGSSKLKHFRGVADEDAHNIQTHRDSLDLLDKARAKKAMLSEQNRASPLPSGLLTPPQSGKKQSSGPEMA
Chain of CDK3/Cyclin E (Homo sapiens) (Q00526 whole entry, looked up): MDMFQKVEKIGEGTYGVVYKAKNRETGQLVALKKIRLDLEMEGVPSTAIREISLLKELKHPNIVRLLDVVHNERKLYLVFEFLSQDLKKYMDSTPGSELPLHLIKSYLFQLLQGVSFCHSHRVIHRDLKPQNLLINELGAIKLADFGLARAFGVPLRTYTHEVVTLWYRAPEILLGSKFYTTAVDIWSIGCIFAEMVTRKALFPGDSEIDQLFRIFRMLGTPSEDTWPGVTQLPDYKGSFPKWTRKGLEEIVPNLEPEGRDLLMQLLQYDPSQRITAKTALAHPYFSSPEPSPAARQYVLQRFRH
Chain of Cyclin-dependent kinase 5 (Homo sapiens) (Q00535 whole entry, looked up): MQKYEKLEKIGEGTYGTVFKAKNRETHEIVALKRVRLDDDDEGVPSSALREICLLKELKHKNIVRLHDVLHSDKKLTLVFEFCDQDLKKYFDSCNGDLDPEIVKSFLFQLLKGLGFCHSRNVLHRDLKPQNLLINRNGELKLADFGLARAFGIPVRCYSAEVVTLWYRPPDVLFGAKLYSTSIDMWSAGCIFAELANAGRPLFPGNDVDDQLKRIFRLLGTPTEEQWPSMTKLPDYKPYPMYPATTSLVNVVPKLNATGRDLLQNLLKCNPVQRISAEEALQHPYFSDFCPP
Chain of Cyclin-dependent kinase 4 (Homo sapiens) (P11802 whole entry): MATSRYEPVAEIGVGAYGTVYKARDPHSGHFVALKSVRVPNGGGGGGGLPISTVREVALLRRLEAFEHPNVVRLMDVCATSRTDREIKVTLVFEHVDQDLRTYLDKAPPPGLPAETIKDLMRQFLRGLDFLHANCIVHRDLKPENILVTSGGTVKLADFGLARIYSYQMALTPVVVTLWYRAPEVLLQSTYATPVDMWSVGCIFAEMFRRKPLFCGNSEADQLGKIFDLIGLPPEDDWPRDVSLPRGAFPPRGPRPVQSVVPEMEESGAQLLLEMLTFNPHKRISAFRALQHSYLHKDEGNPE

Consider `CCn1c(-c2nonc2N)nc2c(C#CC(C)(C)O)nc(CN3CCCC3)cc21`, for which the inhibition (as a rule, the relative decrease from the control value, in per cent) in experiment [1] is -0.95%; in [2], 1.6%; in [3], 2.5%; in [4], 1.06%; in experiment [5], 2.14%; in [6] it was -8.94%. Further, the inhibition in experiment [7] is 0.66%; in [8], -0.92%; in experiment [9], 1.46%; in experiment [10], -1.6%.

As to `Fc1cccc(COc2ccc(Nc3ncnc4sc(-c5cccs5)cc34)cc2Cl)c1`, the inhibition in [1] was 0.05%; in experiment [2], 0.35%; in experiment [3] it was 2.13%; in experiment [4], 0.55%; in experiment [5], 1.81%; in experiment [6] it was -0.81%. Also, the inhibition in experiment [7] turned out to be 0.5%; in experiment [8], 1.58%; in experiment [9], 1.69%; in [10] it was 0.66%.

For `CCn1c(-c2nonc2N)nc2cncc(C(=O)N3CC[C@H](N)C3)c21`, the inhibition in experiment [1] is -2.13%; in [2] it was 2.98%; in experiment [3] it was 2.35%; in experiment [4] it was 0.46%; in experiment [5] it was 0.69%; in experiment [6] it was -1.51%. The inhibition in experiment [7] worked out at 4.8%; in [8], 5.07%; in experiment [9] it was 21.6%; in experiment [10], 1.31%.

`NS(=O)(=O)c1ccc(N/N=C2\C(=O)Nc3ccc(C(=O)NCCc4c[nH]cn4)cc32)cc1`: the inhibition in experiment [1] was found to be 81.3%; in experiment [2], 14.4%; in experiment [3], 56.4%; in experiment [4] it was 48.3%; in [5], 84.4%; in experiment [6] it was 14.9%. For the same compound, the inhibition in [7] stood at 55.9%; in experiment [8], 46.5%; in experiment [9] it was 91.9%; in experiment [10] it was 4.48%.

For the compound `COc1cc2ncn(-c3cc(O[C@@H](C)c4ccccc4Cl)c(C(N)=O)s3)c2cc1OC`, the inhibition in experiment [1] is -0.13%; in experiment [2], 2.39%; in experiment [3], 4.14%; in experiment [4], 0.19%; in experiment [5] it was 2.21%; in experiment [6], -0.46%. Besides, the inhibition in [7] was 1.56%; in experiment [8], 0.33%; in experiment [9], 0.86%; in [10], 0.71%.

Consider `CCn1c(-c2nonc2N)nc2c(N3CCCC3)nccc21`, for which the inhibition in experiment [1] is -0.6%; in experiment [2], 15.6%; in experiment [3] it was 4.7%; in [4] it was 1.73%; in [5] it was 4.5%; in experiment [6] it was -2.76%. Moreover, the inhibition in experiment [7] is 2.52%; in experiment [8], -0.76%; in experiment [9] it was -0.67%; in [10] it was 1%.

On to `COc1ccc(-c2nn3ncccc3c2-c2ccnc(Nc3ccc(Cl)c(C(F)(F)F)c3)n2)cc1`, for which the inhibition in experiment [1] is -0.57%; in experiment [2], 1.13%; in [3] it was 2.09%; in experiment [4], 0.45%; in [5], 0.19%; in experiment [6] it was 0.68%. Further, the inhibition in [7] came to 1.73%; in experiment [8], 0.95%; in experiment [9], 1.59%; in [10], 1.77%.

Regarding `c1cnn2ncc(-c3ccnc(Nc4ccc5c(c4)OCCO5)n3)c2c1`, the inhibition worked out at 85.6% in experiment [1]; 51.9% in [2]; 85.7% in experiment [3]; 57.4% in [4]; 90.4% in experiment [5]; 46.5% in [6]. For the same compound, the inhibition in experiment [7] stood at 85%; in [8] it was 90.1%; in experiment [9] it was 97.6%; in experiment [10], 12.6%.

Turning to `CS(=O)(=O)CCNCc1ccc(-c2ccc3ncnc(Nc4ccc(OCc5cccc(F)c5)c(C(F)(F)F)c4)c3c2)o1`, the inhibition in experiment [1] was -2.95%; in experiment [2], 2.52%; in experiment [3], 2.44%; in experiment [4] it was 0.38%; in experiment [5], 0.07%; in experiment [7], -2.6%. The inhibition amounted to 0.58% in experiment [8], 0.13% in experiment [9] and 1.49% in [10].

Consider `NC(=O)c1ccc(-c2nc(-c3ccccn3)c(-c3ccc4c(c3)OCO4)[nH]2)cc1`, for which the inhibition in experiment [1] is -1.06%; in experiment [2], 1.33%; in [3], 1.94%; in experiment [4] it was 0.55%; in experiment [5] it was 0.87%; in experiment [6], 1%. Moreover, the inhibition in experiment [7] is -1.82%; in experiment [8] it was 1.23%; in [9] it was 1.07%; in experiment [10], -1.49%.

For `CC(=O)Nc1cccc(C#Cc2cncnc2Nc2ccc(OCc3cccc(F)c3)c(Cl)c2)n1`, the inhibition was -0.89% in experiment [1]; -1.95% in experiment [2]; -1.42% in [3]; 0.24% in experiment [4]; 1.19% in experiment [5]; -1.85% in experiment [6]. Also, the inhibition was 0.62% in [8], 0.84% in [9] and -0.78% in experiment [10].

Consider `Cc1ccc(C(=O)NC2CCCCC2)cc1-c1ccc(C(=O)NCC2CC2)cc1`, for which the inhibition in experiment [1] came out at 0.7%; in experiment [2], 2.37%; in experiment [3] it was 2.51%; in experiment [4] it was 1.19%; in experiment [5], 1.18%; in experiment [6], 3.79%. The inhibition was 0.76% in experiment [7], 2.01% in experiment [8], 2.19% in experiment [9] and 0.94% in experiment [10].

`CNC(=O)c1cncc(/C=C/c2c(Cl)cccc2Cl)c1`: the inhibition in experiment [1] was -3.08%; in experiment [2], 0.86%; in [3], 3.96%; in experiment [4] it was -2.57%; in experiment [5], -0.63%; in experiment [6], -5.76%. The inhibition in experiment [7] was -5.69%; in experiment [8], 2.47%; in experiment [9] it was 5.66%; in experiment [10], -3.56%.

Consider `CS(=O)(=O)CCNCc1ccc(-c2ccc3ncnc(Nc4ccc(OCc5ccccc5)c(Cl)c4)c3c2)o1`, for which the inhibition is -1.2% in experiment [1]; -0.14% in experiment [2]; 4.1% in [3]; 2.15% in experiment [4]; 3.8% in experiment [5]; -5.27% in experiment [6]. For the same compound, the inhibition in experiment [7] is -2.22%; in experiment [8], 2.2%; in experiment [9], 1.75%; in experiment [10], 0.36%.

On to `COc1cc2ncn(-c3cc(O[C@H](C)c4ccccc4Cl)c(C(N)=O)s3)c2cc1OC`, for which the inhibition in [1] is 5.51%; in [2] it was 2.41%; in experiment [3] it was 3.26%; in [4], 0.86%; in [5], 1.47%; in experiment [6], -0.21%. The inhibition in experiment [7] was -0.74%; in experiment [8] it was 3.38%; in [9] it was 5.22%; in experiment [10], 2.12%.

For the compound `Nc1nc(-c2ccc3c(c2)C(=Cc2cc(Br)c(O)c(Br)c2)C(=O)N3)cs1`, the inhibition in experiment [1] is -0.65%; in experiment [2] it was -0.86%; in experiment [3], 2.39%; in [4], 1.35%; in [5], 2.98%; in experiment [6] it was -5%. Also, the inhibition is -0.79% in experiment [7], 1.02% in [8], 2.39% in experiment [9] and 0.15% in [10].

Consider `CS(=O)(=O)CCNCc1nc(-c2ccc3ncnc(Nc4ccc(F)c(Cl)c4)c3c2)cs1`, for which the inhibition in [1] is -2.13%; in experiment [2] it was 0.51%; in [3], 0.73%; in experiment [4] it was 0.12%; in experiment [5], 0.38%; in [6], 6.34%. For the same compound, the inhibition in experiment [7] was -1.47%; in experiment [8], 0.29%; in experiment [9], 2.89%; in experiment [10], -0.05%.

The record behind these values is ChEMBL document CHEMBL1961873, “Compounds: GSK PKIS; Assays: Nanosyn kinase panel” (2012).
